Results from PubChem BioAssay (NCATS).
“And” between values parts separate entries of the source, which are not always exact repeats. Equal values may be shown once. Inconclusive results are not listed. The source made the active and inactive calls. Unless noted, calls follow the shape of the dose curve; as a rule, active = well fitted curve in the direction sought with a large enough effect; inconclusive = small, poorly fitted or top-dose-only effect, or another doubt; inactive = no such curve, though single readings can be large; an effect the other way counts as inactive or inconclusive.

Assays:
[1] = target: Cellular tumor antigen p53 (Homo sapiens) (UniProt P04637); test: Primary qHTS for small molecule compounds that upregulate eGFP-tagged delta133p53alpha (in N-terminal) cells. (AID 2060322); settings: NCI-H358 eGFP-delta133p53alpha fluorescence, 24 h; activation: hits give high values; also: nearly all actives have a fitted effect of over 75% in size; also: potency is read from the fitted curve at half-maximal effect;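 as to activation: cells pre-induced with doxycycline then dosed without doxycycline; series mostly up to about 56 µM; 0% = DMSO vehicle and 100% = reference activator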
Summary of the method: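 NCI-H358 cells pre-induced 24 h with 10 ng/ml doxycycline for eGFP-delta133p53alpha, plated dox-free and exposed 24 h at 37C to titrated compounds. Fixed, Hoechst-stained; gated GFP peak intensity by laser scanning cytometry, normalized to DMSO (0%) and 57.5 uM 5-azacytidine (100%).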

[2] = target: Aldehyde dehydrogenase, mitochondrial (Homo sapiens) (UniProt P05091); test: qHTS for Inhibitors of the Aldehyde Dehydrogenase Family (ALDH2) Validation screens (AID 2061302; active = well fitted inhibition curve with a large enough effect; title and protocol of this record describe different tests;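 also: plate controls were DMSO vehicle for no effect and maximal DPI positive control response for full effect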)
[3] = target: Retinaldehyde dehydrogenase 3 (Homo sapiens) (UniProt P47895); test: qHTS for Inhibitors of the Aldehyde Dehydrogenase Family (ALDH1A3) Validation screen (AID 2061312); also: nearly all actives have a fitted effect of over 45% in size; also: potency is read from the fitted curve at half-maximal effect
[4] = BET inhibitor-based combinations targeting novel dependencies in MECOM-rearranged (r) AML: OCI-AML3 cell line (AID 2202232); settings: Potency: OCI-AML3 viability;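 also: series mostly up to about 46 µM; plate controls were DMSO vehicle wells for no effect and wells without cells for full effect; nearly all actives have a fitted effect of over 35% in size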
Summary of the method: (§1)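 Readout: CellTiter-Glo luminescence. Exposure: 48 h, 11 concentrations, 500 cells/well. Metric: AUC and within-line Z-AUC after DMSO/empty-well normalization.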

[5] = BET inhibitor-based combinations targeting novel dependencies in MECOM-rearranged (r) AML: MV-4-11 cell line (AID 2202233);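 also: plate controls were DMSO for no effect and blank wells for full effect; nearly all actives have a fitted effect of over 45% in size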
Summary of the method: (§2)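 Seeding density was 500 cells/well, and drug exposure lasted 48 hr under standard culture conditions. Read-out used CellTiter-Glo reagent with a 15 min room-temperature incubation before luminescence measurement; AUC and Z-AUC summarize the normalized responses.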

[6] = BET inhibitor-based combinations targeting novel dependencies in MECOM-rearranged (r) AML: HNT-34 cell line (AID 2202234);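 also: plate controls were vehicle wells for no effect and cell-free wells for full effect; nearly all actives have a fitted effect of over 35% in size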
Summary of the method: as §2

[7] = BET inhibitor-based combinations targeting novel dependencies in MECOM-rearranged (r) AML: UCSD-AML1 cell line (AID 2202235);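 also: series mostly up to about 46 µM; plate controls were DMSO vehicle wells for no effect and blank wells for full effect; nearly all actives have a fitted effect of over 40% in size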
Summary of the method: as §2

[8] = BET inhibitor-based combinations targeting novel dependencies in MECOM-rearranged (r) AML: AML-191 cell line (AID 2202236;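 also: plate controls were vehicle wells for no effect and wells without cells for full effect; nearly all actives have a fitted effect of over 35% in size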)
Summary of the method: as §1

[9] = BET inhibitor-based combinations targeting novel dependencies in MECOM-rearranged (r) AML: AML-194 cell line (AID 2202237;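 also: plate controls were vehicle wells for no effect and wells without cells for full effect; nearly all actives have a fitted effect of over 40% in size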)
Summary of the method: as §1

[10] = target: Aldehyde dehydrogenase 1A1 (Homo sapiens) (UniProt P00352); test: qHTS for Inhibitors of the Aldehyde Dehydrogenase Family (ALDH1A1) Confirmatory screens (AID 2061316); also: nearly all actives have a fitted effect of over 65% in size; also: potency is read from the fitted curve at half-maximal effect
[11] = target: Aldehyde dehydrogenase, mitochondrial (Homo sapiens) (UniProt P05091); test: qHTS for Inhibitors of the Aldehyde Dehydrogenase Family (ALDH2) Confirmatory screens (AID 2061303; active = well fitted inhibition curve with a large enough effect; title and protocol of this record describe different tests; also: % is scaled to controls: 0 for no effect and ±100 for the full control effect; nearly all actives have a fitted effect of over 45% in size)
[12] = qHTS for Inhibitors of the Aldehyde Dehydrogenase Family (ALDH1A2, ALDH1A3, ALDH2, ALDH3A1) (AID 2061307); also: nearly all actives have a fitted effect of over 50% in size; as to Potency: test system not described further here; potency is read from the fitted curve at half-maximal effect
[13] = target: Aldehyde dehydrogenase, mitochondrial (Homo sapiens) (UniProt P05091); test: qHTS for Inhibitors of the Aldehyde Dehydrogenase Family (ALDH2) Primary screen (AID 2061308);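 also: plate controls were vehicle for no effect and reference inhibitor for full effect; nearly all actives have a fitted effect of over 55% in size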
[14] = target: Retinaldehyde dehydrogenase 3 (Homo sapiens) (UniProt P47895); test: qHTS for Inhibitors of the Aldehyde Dehydrogenase Family (ALDH1A3) Primary screen (AID 2061315); also: potency is read from the fitted curve at half-maximal effect
[15] = target: Retinaldehyde dehydrogenase 3 (Homo sapiens) (UniProt P47895); test: qHTS for Inhibitors of the Aldehyde Dehydrogenase Family (ALDH1A3) Confirmatory screens (AID 2061311); also: nearly all actives have a fitted effect of over 60% in size; also: potency is read from the fitted curve at half-maximal effect
[16] = target: Retinal dehydrogenase 2 (Homo sapiens) (UniProt O94788); test: qHTS for Inhibitors of the Aldehyde Dehydrogenase Family (ALDH1A2) Confirmation screens (AID 2061314); also: % is scaled to controls: 0 for no effect and ±100 for the full control effect; nearly all actives have a fitted effect of over 65% in size

Sequence of Cellular tumor antigen p53 (Homo sapiens) (P04637 whole entry, looked up): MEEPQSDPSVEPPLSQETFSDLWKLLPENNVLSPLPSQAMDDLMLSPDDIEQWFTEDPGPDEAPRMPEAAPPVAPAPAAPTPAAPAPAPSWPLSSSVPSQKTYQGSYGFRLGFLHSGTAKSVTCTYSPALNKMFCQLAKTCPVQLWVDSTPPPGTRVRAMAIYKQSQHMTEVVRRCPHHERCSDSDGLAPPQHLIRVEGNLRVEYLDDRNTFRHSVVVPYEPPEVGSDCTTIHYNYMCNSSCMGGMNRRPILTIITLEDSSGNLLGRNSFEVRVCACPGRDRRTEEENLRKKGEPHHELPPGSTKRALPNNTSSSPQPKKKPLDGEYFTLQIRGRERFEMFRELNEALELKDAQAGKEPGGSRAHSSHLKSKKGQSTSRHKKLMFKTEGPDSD

COC(=O)[C@@H](N)CCCN=C(N)N[N+](=O)[O-]
inactive: activation [1] -9.21% and -14.8% | Potency [2] | Potency [3] | Potency [4] | Potency [5] | Potency [6] | Potency [7] | Potency [8] | Potency [9]

c1ccc2c(c1)OCC(C1=NCCN1)O2 (stereo unspecified)
inactive: activation [1] -26.9% | Potency [2] | Potency [3]

Clc1cc(I)cc(Cl)c1NC1=NCCN1
inactive: activation [1] -24.7% | Potency [2] | Potency [3]

CC(C)(C)c1cc(C=C(C#N)C#N)cc(C(C)(C)C)c1O
inactive: activation [1] 6.66% | Potency [2] | Potency [3]

CC(=O)[C@H]1CCC2C3CC[C@H]4C[C@H](O)CC[C@]4(C)C3CC[C@@]21C (stereo partly specified)
inactive: activation [1] -16.4% | Potency [2] | Potency [3]

C[C@]12Cc3cn4c(nc3C=C1CCC1C2CC[C@@]2(C)[C@H]1CC[C@@]2(O)C#N)nc1ccccc14 (stereo partly specified)
active: Potency [10] 12.7 µM
inactive: activation [1] -9.64% | Potency [2]

NCC(O)c1cc(O)c(O)cc1F (stereo unspecified)
inactive: activation [1] -23.1% | Potency [2] | Potency [3]

NNC(=O)c1nn(Cc2ccc(Cl)cc2Cl)c2ccccc12
active: Potency [12] 8.91 µM
inactive: activation [1] 17% | Potency [11] | Potency [13] | Potency [14]

COc1cc(N2CCN(C)CC2)ccc1N
active: Potency [15] 25.2 µM | Potency [14] 1.26 µM
inactive: activation [1] 20% | Potency [12] | Potency [13]

CCC(C)C1NC(=O)C(C(C)=O)=C1O (stereo unspecified)
inactive: activation [1] 13% | Potency [11] | Potency [12] | Potency [13] | Potency [14]

CCOC(=O)c1ncn2c1[C@@H]1CCCN1C(=O)c1cc(OC)ccc1-2
inactive: activation [1] 2.15% | Potency [11] | Potency [12] | Potency [15] | Potency [16] | Potency [10]

CCc1[nH]c2ccc(OC)cc2c1CCN(C)C
inactive: activation [1] 8.59% | Potency [11] | Potency [13] | Potency [15]

CC[C@@H]1C[C@H]2CC[C@H](O2)[C@H](C)C(=O)O[C@@H](C)C[C@@H]2CC[C@@H](O2)[C@@H](C)C(=O)O[C@H](CC)C[C@H]2CC[C@H](O2)[C@H](C)C(=O)O[C@@H](C)C[C@@H]2CC[C@@H](O2)[C@@H](C)C(=O)O1
inactive: Potency [13]
active: Potency [1] 6.3 µM

CCN1C[C@]2(COC(=O)c3ccccc3N3C(=O)C[C@H](C)C3=O)CC[C@H](OC)[C@@]34[C@@H]5C[C@H]6[C@H](OC)[C@@H]5[C@](O)(C[C@@H]6OC)[C@](O)([C@@H](OC)[C@H]23)[C@@H]14
inactive: activation [1] 10.3% | Potency [11] | Potency [12] | Potency [13] | Potency [15] | Potency [16] | Potency [14] | Potency [10]

C=CC(C)(C)c1[nH]c2c(CC=C(C)C)cc(CC=C(C)C)cc2c1C[C@@H]1NC(=O)[C@H](C)NC1=O
inactive: activation [1] 14.3% | Potency [13]

COC(=O)[C@]12CCCC(C)(C)C1CCc1cc(C(C)C)c(O)c(O)c12 (stereo partly specified)
inactive: activation [1] -23.7% | Potency [13]

CO[C@@H]1[C@H](O)[C@@H](O[C@@H]2C[C@H]3CC[C@@H]4C(CC[C@]5(C)[C@@H](C6=CC(=O)OC6)CC[C@]45O)[C@@]3(C)[C@H](O)C2)O[C@H](C)[C@@H]1O (stereo partly specified)
active: Potency [1] 1.04 µM
inactive: Potency [11] | Potency [12] | Potency [13] | Potency [15] | Potency [16] | Potency [14] | Potency [10]

CS[C@]1(CO)C(=O)N2[C@H]3C(=CC=C[C@@H]3O)C[C@@]2(SC)C(=O)N1C
inactive: activation [1] -6.11% | Potency [13]

CC(=O)O[C@H]1CC[C@@]2(CI)C(=CC[C@@H]3[C@@H]2CC[C@]2(C)C(=O)CC[C@@H]32)C1
active: Potency [10] 10.1 µM
inactive: activation [1] 13.7% | Potency [12]

Cc1[nH]c2ccc(Cl)cc2c1CCN(C)C
active: Potency [3] 10 µM
inactive: activation [1] -3.82% | Potency [11] | Potency [12] | Potency [15] | Potency [16] | Potency [14]

CCN1C[C@]2(OC(=O)c3ccccc3NC(C)=O)CC[C@H](OC)[C@@]34[C@@H]2C[C@@H]([C@@H]13)[C@@]1(O)C[C@H](OC)[C@H]2C[C@@H]4[C@]1(O)[C@H]2OC
inactive: activation [1] -6.68% | Potency [13] | Potency [3] | Potency [14]

NCCCCCNC1(c2ccccc2)CCCCC1
inactive: activation [1] -6.68% | Potency [13] | Potency [3] | Potency [14]

N#C[C@@H](O[C@@H]1O[C@H](CO[C@@H]2O[C@H](CO)[C@@H](O)[C@H](O)[C@H]2O)[C@@H](O)[C@H](O)[C@H]1O)c1ccccc1
inactive: activation [1] -19.6% | Potency [13]

CC/C=C/C=C/C1(C)OC(OC)=C(C(=O)C2C(C)C(=O)c3cc(OC)c(O)c(O)c3C2(C)O)C1=O (stereo unspecified)
active: Potency [15] 11 µM
inactive: activation [1] 0.893% | Potency [12] | Potency [13]

C1=C(c2cnc[nH]2)c2ccsc2CC1
inactive: activation [1] -3.34% | Potency [13]
active: Potency [3] 5.62 µM

COc1ccc2c(C(=O)c3ccc(Cl)cc3)c(C)n(CC(=O)O)c2c1
inactive: activation [1] -36.8% | Potency [12] | Potency [13] | Potency [15] | Potency [16] | Potency [14] | Potency [10]

Cc1c(N[C@@H](c2nnc(-c3ccc(C#N)cc3)o2)[C@H](C)O)ccc(C#N)c1Cl
inactive: activation [1] 21% | Potency [11] | Potency [13] | Potency [16] | Potency [14] | Potency [10]
